# Test results: paper PMC4336329 (PLoS ONE, 2015)
# Among all 310,000 compounds or so, about 14,000 (4.5%) showed an effect of 50% or more. The effect is printed as a negative number. This is one part of a sample in which strong results are shown more often than they occur.
# Molecular target: human ether-à-go-go-related gene (hERG) potassium channel (human, UniProt Q12809)
# Assay: primary screen, population patch clamp on CHO cells stably expressing hERG; higher = less effect of the substance
# 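Further: peak tail current of the secondary pulse compared with the same well before compound.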
# Sequence of human ether-à-go-go-related gene (hERG) potassium channel (Q12809 whole entry, looked up): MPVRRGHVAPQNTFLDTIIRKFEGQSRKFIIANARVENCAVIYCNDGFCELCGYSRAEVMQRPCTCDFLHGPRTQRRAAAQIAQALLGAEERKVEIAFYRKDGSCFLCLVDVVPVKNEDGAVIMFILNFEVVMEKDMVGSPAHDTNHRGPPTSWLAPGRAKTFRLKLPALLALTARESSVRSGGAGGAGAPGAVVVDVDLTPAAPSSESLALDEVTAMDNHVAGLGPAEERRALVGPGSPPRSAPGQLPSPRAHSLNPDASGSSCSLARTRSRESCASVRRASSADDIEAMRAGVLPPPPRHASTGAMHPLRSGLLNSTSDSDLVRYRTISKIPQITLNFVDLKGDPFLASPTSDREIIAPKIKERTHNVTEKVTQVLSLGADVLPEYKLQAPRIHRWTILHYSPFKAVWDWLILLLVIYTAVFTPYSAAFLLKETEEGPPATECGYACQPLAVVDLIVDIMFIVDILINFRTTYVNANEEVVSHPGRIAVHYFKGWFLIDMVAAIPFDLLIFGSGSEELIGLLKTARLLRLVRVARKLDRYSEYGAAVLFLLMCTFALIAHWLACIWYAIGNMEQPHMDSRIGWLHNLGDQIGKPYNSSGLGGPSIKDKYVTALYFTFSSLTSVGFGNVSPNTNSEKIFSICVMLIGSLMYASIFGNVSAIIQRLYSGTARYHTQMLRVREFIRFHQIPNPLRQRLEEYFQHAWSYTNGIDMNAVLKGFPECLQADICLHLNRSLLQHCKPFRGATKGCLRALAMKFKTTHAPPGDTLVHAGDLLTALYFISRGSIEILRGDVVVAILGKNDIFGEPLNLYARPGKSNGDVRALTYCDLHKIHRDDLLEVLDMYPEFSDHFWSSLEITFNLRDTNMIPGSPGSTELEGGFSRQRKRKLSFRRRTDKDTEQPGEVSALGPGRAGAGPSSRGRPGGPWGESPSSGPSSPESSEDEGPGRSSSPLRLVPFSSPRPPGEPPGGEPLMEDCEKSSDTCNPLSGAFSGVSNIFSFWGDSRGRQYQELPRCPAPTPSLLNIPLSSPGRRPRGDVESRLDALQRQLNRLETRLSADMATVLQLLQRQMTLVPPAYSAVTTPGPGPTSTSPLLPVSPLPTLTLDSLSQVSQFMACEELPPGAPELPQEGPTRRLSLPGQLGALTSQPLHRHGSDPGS
row,Compound,"hERG current change (%, negative = inhibition) at 10uM"
1,Cc1nc2sc3c(c2c(=O)n1/N=C/c1ccco1)CCCC3,16.8%
2,CCOC(=O)N1CCN(C(=S)NC(=O)c2cc(Br)ccc2Cl)CC1,3.59%
3,CN(C)CCCNc1oc(/C=C/c2ccccc2)nc1C#N,-32.5%
4,CCCN(CCC)CCN1C(=O)C2C(C(=O)Nc3ccc(C)cc3)C3C=CC2(O3)C1C(=O)NC1CCCCC1 (centres unmarked),-30.2%
5,CCc1ccc2nc(N=C(N)N)nc(C)c2c1,-14.3%
6,COc1cc(NC(=O)C2CCN(c3cnccn3)CC2)cc(OC)c1OC,19.5%
7,C#CCOCCOCCOCCNc1nc(N2CCN(C(=O)CCCCCCCCCCNC(=O)[C@H](CCC(=O)O)n3cc(CCCCCN)nn3)CC2)nc(N2CCN(C(=O)CCCCCCCCCCNC(=O)[C@@H]([C@H](C)O)n3cc(C)nn3)CC2)n1,20.1%
8,c1ccc(Cn2ncc3c(Nc4ccccc4)ncnc32)cc1,6.01%
9,COc1ccc(/C=C(\NC(=O)c2ccc([N+](=O)[O-])cc2)C(=O)NCCCN2CCOCC2)cc1,-77%
10,O=CN1CCN(C(C(=O)NC2CCCC2)c2ccc(Cl)cc2)CC1 (centres unmarked),-14.8%
11,CCOc1ccc(Nc2nc(N)c([N+](=O)[O-])c(N3CCN(CC)CC3)n2)cc1,-62.6%
12,CCN(CC)S(=O)(=O)c1cccc(C(=O)Nc2cccnc2)c1,-17.7%
13,CCOc1cc(CNCc2ccccn2)cc(Cl)c1OCC.Cl,-0.796%
14,Cc1cc(C)c2nc(N(CCN(C)C)C(=O)/C=C/c3cccs3)sc2c1.Cl,17.9%
15,C=C(C)CNC(=S)N/N=C(\C)c1ccc(-n2ccnc2)cc1,-37.7%
16,O=C(CSc1ccccn1)Nc1ccc2c(c1)OCCO2,8.07%
17,O=C(CCC(=O)c1ccccc1)NCc1cccc(C(F)(F)F)c1,4.89%
18,O=C(Cc1ccc(Cl)cc1Cl)Nc1cccc(S(=O)(=O)Nc2ccccc2F)c1,-1.71%
19,CCOC(=O)c1ccc(OCCOc2ccccc2C)cc1,24%
20,Cc1cnc([N+](=O)[O-])n1CCOC(=O)NC(=O)c1ccccc1Cl,8.87%
21,O=C(C1CCN(c2nc(-c3ccccc3)nc3c2CCC3)CC1)N1CCC(O)CC1,-33.4%
22,CCOC(=O)C1=C(COc2ccccc2)NC(=O)NC1c1ccc2ccccc2c1 (centres unmarked),-12.3%

row,Compound,"hERG current change (%, negative = inhibition) at 10uM"
1,Cc1ccccc1-n1ncc2c1CC(C)(C)CC2NC(=O)CN1CCCC1=O (centres unmarked),9.7%
2,O=C(CCN1C(=O)C2C3C=CC(C3)C2C1=O)N1CCN(c2ccc([N+](=O)[O-])cc2)CC1 (centres unmarked),-81.2%
3,O=C(c1ccc(S(=O)(=O)NCc2ccco2)cc1)N1CCN(c2ccc(F)cc2)CC1,-31.5%
4,CC(C)N1C(=O)S/C(=C/c2cccnc2)C1=O,8.88%
5,O=C(COc1ccccc1)N1CCN(C(=O)Cc2ccccc2)CC1,-1.51%
6,COc1ccc(C)cc1NC(=O)CSc1nnc(-c2ccco2)n1Cc1ccco1,-12.8%
7,Cc1ccc(N2C(=O)C3CC(c4ccccc4)=C4C5C=CC(C6C(=O)N(c7ccc(C)cc7C)C(=O)C56)C4C3C2=O)c(C)c1 (centres unmarked),7.82%
8,O=C(CNC(=S)N(Cc1ccccc1Cl)C1CCCC1)NCCCN1CCOCC1,7.4%
9,CCOc1cccc2sc(Cl)nc12,13.7%
10,CCN(CC)c1ccc(/C=N/NC(=O)c2ccc3nc[nH]c3c2)cc1,-22%
11,CCC1CCCCN1C(=O)CSc1nc2ccsc2c(=O)n1Cc1ccccc1 (centres unmarked),-78.3%
12,Cc1ccc(CNCC(O)(c2ccccc2)c2ccccc2)cc1,-33%
13,O=C(Cc1ccc(F)cc1)N1CCC(CC2CC(c3cccc(Br)c3)=NO2)(C(=O)NCC2CCCCC2)CC1 (centres unmarked),-8.67%
14,CCc1nnc(SCC(=O)Nc2ccccc2)n1CC1CCCO1 (centres unmarked),2.61%
15,CCN(CC(=O)NCc1ccc(Cl)cc1)C(=O)c1cc(OC)cc(OC)c1,-48.4%
16,COc1nc(N/N=C/c2cc3c(cc2Br)OCO3)nc(N2CCOCC2)n1,-27.8%
17,Cc1ccc(-c2nnc(N3CCN(C(=O)COc4ccccc4)CC3)c3ccccc23)cc1,-52.1%
18,Cc1nc(C)c(-c2ccc(SCc3ccc(Cl)cc3)nn2)s1,-14.7%
19,CCC(Oc1ccccc1)C(=O)N1CCC(C(N)=O)CC1 (centres unmarked),15.8%
20,COc1ccc(CNC(=O)c2ccc(-c3ccccc3)cc2)cc1OC,0.777%
21,CN(C)Cc1c(O)ccc2ccccc12,0.0591%
22,Cl.O=C(CCCN1CCC(O)(c2cccc(C(F)(F)F)c2)CC1)c1ccc(F)cc1,-75.6%

row,Compound,"hERG current change (%, negative = inhibition) at 10uM"
1,Cc1ccc(NC(=O)/C=C/C(=O)O)c([N+](=O)[O-])c1,-67%
2,O=C1CN(CC(=O)Nc2ccc(Cl)cc2)CCN1,-4.87%
3,CCOC(=O)N1CCN(C(=O)Cn2ncc3c2-c2ccccc2OC3)CC1,-3.57%
4,CCC1CCCCN1C(=O)C(=O)c1cn(CC(=O)N(CC)CC)c2ccccc12 (centres unmarked),21%
5,O=C(NNC1=C(C(=O)C(F)(F)F)CCC1)c1cccc(Cl)c1,7.77%
6,Cc1cccc(-n2c(SCC(=O)NC3CCCC3)nnc2-c2ccoc2C)c1,-83.2%
7,O=C(OCC(=O)N1CCc2ccccc21)C1CCCN1S(=O)(=O)c1ccc(Cl)cc1 (centres unmarked),-17.8%
8,O=C(NCc1ccc(Cl)cc1)C1CCN(c2cnccn2)CC1,-59.9%
9,CC(C)c1ccc(S(=O)(=O)N2CCC(C(=O)N3CCC3)CC2)cc1,-9.72%
10,CC(C)[C@@H](C(=O)NC1CCN(Cc2ccccc2)CC1)N1C(=O)N2CCc3c([nH]c4ccccc34)[C@@]2(C)C1=O,-74.6%
11,CCN(CC)c1ccc(C=C2C(=O)OC3(CCCCC3)OC2=O)cc1,7.76%
12,COc1ccc(Cl)cc1NC(=O)CN1CCCCCC1,-8.36%
13,CCCCC(CC)C(=O)Nc1cc(C(=O)NCCC)ccc1N1CCC2(CC1)CC(c1ccccc1)=NO2 (centres unmarked),-64.6%
14,COc1ccccc1NC(=O)c1ccc(NC(=O)CN2CCN(C(=O)c3ccco3)CC2)cc1,-72.9%
15,Cc1ccc(NC(=O)NCc2ccc3c(c2)OCO3)cc1,5.69%
16,COc1ccc(NC(=O)CN(C)C(=O)CCC2CCCC2)cc1,5.49%
17,Cc1cc2cc(CCNC(=O)c3cccc([N+](=O)[O-])c3)c(=O)[nH]c2cc1C,-47.1%
18,COc1cc(NC(=O)CN2CCN(c3ccccc3F)CC2)cc(OC)c1,-10.2%
19,COc1cc(C(=O)N2CCN(C(=O)c3cc(-c4ccccc4)n[nH]3)CC2)cc(OC)c1OC,-77.6%
20,COc1ccc(N=C2SC(C(=O)N3CCN(c4ccc([N+](=O)[O-])cc4)CC3)CC(=O)N2C)cc1 (centres unmarked),-68.2%
21,O=C(NC1CC1)C1=C[C@H](c2ccccc2)C[C@H](OCc2ccc(CO)cc2)O1,-19.9%
22,CCC1(C(=O)OC)NC(c2ccco2)C2C(=O)N(c3ccc(F)cc3)C(=O)C21 (centres unmarked),6.75%

row,Compound,"hERG current change (%, negative = inhibition) at 10uM"
1,COc1cccc(OCC(O)CN2CCC(CN3C(=O)c4cccc5cccc(c45)C3=O)CC2)c1.Cl (centres unmarked),-72.3%
2,CCOC(=O)C(C)Oc1ccc2c(-c3cccc([N+](=O)[O-])c3)cc(=O)oc2c1 (centres unmarked),-62.4%
3,Cc1ccc(C)c(NC(=O)C(NCC(C)(C)N2CCOCC2)c2ccccc2)c1 (centres unmarked),-62.6%
4,COc1ccc(NC(=S)NN2C(C)CCCC2C)cc1 (centres unmarked),16.6%
5,C[C@@H](C(=O)NCc1ccc(S(C)(=O)=O)cc1)[C@H]1C[C@]1(C)[C@H](NC(=O)OCc1ccccc1)c1ccccc1,-35.4%
6,O=C(CCC(=O)N1CCSc2ccccc21)NC1CCCCC1,-2.55%
7,COc1ccc(C(=O)Nc2ncc(C)s2)cc1S(=O)(=O)N1CCCC1,17.5%
8,Cc1ccc(OC(=O)CCC(=O)Nc2ccc(C(N)=O)cc2)cc1,18.2%
9,Cc1ccc(S(=O)(=O)N2CCCCC2)cc1NC(=O)CSc1ncn[nH]1,12%
10,CC(Oc1ncnc2ccccc12)C(=O)Nc1cccc(S(=O)(=O)N2CCOCC2)c1 (centres unmarked),-11.3%
11,CS(=O)CSc1nc2c(cc1C#N)CCCC2 (centres unmarked),-25%
12,Cc1ccc(C(=O)N/C(=C\c2cn(S(=O)(=O)N(C)C)c3ccccc23)C(=O)NCCCN2CCOCC2)cc1,-18.7%
13,CCCCc1nc2ccccc2[nH]1,14.2%
14,CCN(CC)S(=O)(=O)c1ccc(Cl)c(C(=O)Nc2cccnc2)c1,-55.8%
15,Cc1nc2ccccc2nc1OCC(=O)Nc1cc(C(F)(F)F)ccc1N1CCOCC1,0.222%
16,CCCNC(=O)c1ccc(N2CCC3(CC2)CC(c2ccccc2)=NO3)c(NC(=O)c2cccc(C)c2)c1,-18.6%
17,COc1ccccc1N1CCN(CCN2C(=O)CC(=C3c4ccccc4-c4ccccc43)C2=O)CC1.Cl,0.408%
18,CC1CCN(C(=O)CN(C2CCCCC2)S(C)(=O)=O)CC1,1.15%
19,C=CCn1c(SCC(=O)N2CCN(c3ccc(F)cc3)CC2)nnc1-c1ccco1,-70.2%
20,C=CCN1CCN(C(c2ccccc2OC)c2nnnn2C(C)(C)C)CC1.Cl (centres unmarked),-0.19%
